± gives the standard deviation of the averaged measurements.
Legend:
[1] = system: IMR-90; assay: relative cell viability (ATPlite) vs untreated control (fraction); higher = less toxic; settings: 1 µM; 72 h
[2] = system: K562; assay: as above; settings: 1 µM; 72 h
[3] = system: K562; assay: relative cell viability (ATPlite) vs untreated control, with imatinib (fraction); higher = less toxic; settings: 1 µM; 72 h; imatinib 0.125 µM

SMILES | relative cell viability [1] | relative cell viability [2] | relative cell viability [3]
O=C(c1cc2cc(O)ccc2[nH]1)c1cc2cc(O)ccc2[nH]1 [Flt-3 Inhibitor II] | 1.04 ± 0.085 | 0.461 ± 0.026 | 0.418 ± 0.035
O=c1cc(N2CCNCC2)oc2c(-c3ccccc3)cccc12 | 0.987 ± 0.049 | 0.828 ± 0.11 | 0.76 ± 0.034
CC(C)(C)c1ccc(S(=O)(=O)Nc2ccc(-n3ccnc3)cc2)cc1 [Stem-Cell Factor/c-Kit Inhibitor, ISCK03] | 0.897 ± 0.068 | 0.818 ± 0.096 | 0.742 ± 0.038
Cc1ccc(S(=O)(=O)/C=C/C#N)cc1 | 1.01 ± 0.032 | 0.721 ± 0.15 | 0.697 ± 0.14
Cc1cncc2cccc(S(=O)(=O)N3CCCN(C(=O)CN)C[C@@H]3C)c12 [Rho Kinase Inhibitor IV] | 1.05 ± 0.12 | 0.809 ± 0.065 | 0.669 ± 0.031
O=C1NC(=O)c2c1c1c3ccccc3[nH]c1n1cncc21 [Isogranulatimide] | 1.01 ± 0.063 | 0.837 ± 0.077 | 0.773 ± 0.049
c1nc2c(NC3CCCCC3)nc(Nc3ccc(N4CCOCC4)cc3)nc2[nH]1 [Reversine] | 0.936 ± 0.08 | 0.578 ± 0.048 | 0.398 ± 0.075
CN[C@@H]1C[C@H]2O[C@@](C)([C@@H]1OC)n1c3ccccc3c3c4c(c5c6ccccc6n2c5c31)C(=O)N[C@H]4O | 0.101 ± 0.021 | 0.18 ± 0.048 | 0.14 ± 0.026
Nc1[nH]nc2nnc(-c3c(-c4ccccc4)nn4ccccc34)cc12 | 1.03 ± 0.046 | 0.915 ± 0.036 | 0.779 ± 0.048
Cc1ncc2ccccc2c1C#N [4-Cyano-3-methylisoquinoline] | 0.955 ± 0.066 | 0.917 ± 0.06 | 0.828 ± 0.032
CCCC(=O)Oc1ccc2[nH]c(C(=O)c3cc4ccccc4[nH]3)cc2c1 [PDGF Receptor Tyrosine Kinase Inhibitor II] | 1.01 ± 0.064 | 0.812 ± 0.097 | 0.77 ± 0.025
NC(=O)Nc1cc(-c2ccccc2)sc1C(N)=O [IKK-2 Inhibitor XI] | 0.982 ± 0.094 | 0.983 ± 0.09 | 0.802 ± 0.037
COc1cc2ncn(-c3cc(OCc4ccccc4S(C)(=O)=O)c(C#N)s3)c2cc1OC [IKK-3 Inhibitor IX] | 1.02 ± 0.11 | 0.843 ± 0.084 | 0.764 ± 0.036
CCN(CC)CCCCN1c2ccccc2Oc2ccc(Cl)cc21 [Akt Inhibitor X] | 0.889 ± 0.093 | 0.848 ± 0.089 | 0.77 ± 0.061
Cn1c(O)c(-c2[nH]c3ccccc3c2N=O)c2ccc(Br)cc21 [GSK-3 Inhibitor IX, Control, MeBIO] | 0.976 ± 0.047 | 0.964 ± 0.014 | 0.8454 ± 0.0073
N#CC(c1ccnc(NCCc2cccnc2)n1)c1nc2ccccc2s1 (stereo unspecified) [JNK Inhibitor V] | 1.01 ± 0.077 | 0.851 ± 0.092 | 0.703 ± 0.056

SMILES | relative cell viability [1] | relative cell viability [2] | relative cell viability [3]
O=C1Nc2ccc(Br)cc2/C1=C/c1cc2c([nH]1)CCCC2 [VEGF Receptor 2 Kinase Inhibitor II] | 0.979 ± 0.059 | 0.864 ± 0.081 | 0.782 ± 0.054
CCCCc1c(-c2ccc(OC)cc2)[nH]c2nccnc12 [Aloisine, RP106] | 0.897 ± 0.069 | 0.929 ± 0.046 | 0.819 ± 0.05
CC(C)[C@H](CO)Nc1nc(Nc2cccc(Cl)c2)c2ncn(C(C)C)c2n1 [Purvalanol A] | 1.04 ± 0.11 | 0.885 ± 0.065 | 0.75 ± 0.072
CCOC(=O)c1c(C)[nH]c(/C=C2\C(=O)Nc3ccccc32)c1C [VEGF Receptor 2 Kinase Inhibitor I] | 0.961 ± 0.063 | 0.996 ± 0.047 | 0.845 ± 0.075
Cc1nc(-c2ccccc2)c(-c2ccncc2)o1 | 1.02 ± 0.093 | 0.835 ± 0.077 | 0.649 ± 0.16
C[S+]([O-])c1ccc(-c2nc(-c3ccc(F)cc3)c(-c3ccncc3)[nH]2)cc1 (stereo unspecified) | 0.994 ± 0.062 | 0.921 ± 0.054 | 0.751 ± 0.048
N#Cc1c(NC(=O)c2cccc3ccccc23)sc2c1CCCC2 [JNK Inhibitor IX] | 0.97 ± 0.044 | 0.143 ± 0.058 | 0.101 ± 0.04
CCOc1nc(NC(=O)Cc2cc(OC)ccc2OC)cc(N)c1C#N [JNK Inhibitor VIII] | 0.992 ± 0.081 | 0.983 ± 0.035 | 0.769 ± 0.053
Cn1sc(=O)n(Cc2ccccc2)c1=O [GSK-3b Inhibitor I] | 0.98 ± 0.13 | 0.793 ± 0.027 | 0.704 ± 0.031
O=C1Cc2c([nH]c3ccc([N+](=O)[O-])cc23)-c2ccccc2N1 [Alsterpaullone] | 0.946 ± 0.067 | 0.906 ± 0.074 | 0.812 ± 0.026
Nc1nc(Nc2ccc(S(N)(=O)=O)cc2)nn1C(=S)Nc1c(F)cccc1F [Cdk1/2 Inhibitor III] | 1.11 ± 0.082 | 0.0545 ± 0.0021 | 0.0471 ± 0.0048
Nc1ncnc2c1c(I)cn2[C@@H]1O[C@H](CO)[C@@H](O)[C@H]1O [5-Iodotubercidin] | 0.745 ± 0.14 | 0.715 ± 0.12 | 0.702 ± 0.065
NCCNc1ncc(C(N)=O)c(Nc2cccc(C(F)(F)F)c2)n1 [Syk Inhibitor II] | 0.974 ± 0.079 | 0.949 ± 0.058 | 0.773 ± 0.048
N#C/C(=C(/N)Sc1ccccc1N)c1cccc(C(O)c2ccncc2)c1 (stereo unspecified) [MEK Inhibitor I] | 1.02 ± 0.1 | 0.732 ± 0.045 | 0.581 ± 0.03
COc1ccc(CNc2nc(N(CCO)CCO)nc3c2ncn3C(C)C)cc1 [Cdk2 Inhibitor III] | 0.927 ± 0.086 | 0.855 ± 0.061 | 0.772 ± 0.058
COc1cc2ncnc(Nc3ccc(NC(=O)c4ccccc4)cc3)c2cc1OC [Aurora Kinase Inhibitor II] | 0.92 ± 0.071 | 0.909 ± 0.055 | 0.783 ± 0.027

From the supplement of paper PMC4100887
